Among the test systems are SR leukemia; RPMI-8226 leukemia; OVCAR-8 ovarian; OVCAR-5 ovarian; SK-OV-3 ovarian; IGROV1 ovarian; OVCAR-3 ovarian; HS 578T breast; NCI/ADR-RES ovarian; T-47D breast; BT-549 breast; MDA-MB-435 melanoma; SW-620 colon; MCF7 breast; HCT-116 colon; HCC-2998 colon; KM12 colon; MDA-MB-468 breast; OVCAR-4 ovarian.
Holding throughout (experiment): NCI-60 one-dose screen, 48 h (100 = growth as untreated, 0 = no growth, -100 = all killed)
What all share (settings): 10 µM unless noted

About 83,000 compounds went through this panel and 20% of them were active in at least one assay; those are over-represented in the sample as a whole.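 Values shown are percent growth following 48 h exposure of cells in 96-well plates to a single concentration of compound; below 10 was considered active.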 Unmarked numbers belong to inactive results. Activity calls are given as the source filed them.

For the molecule `CCCCCCCCOc1cccc(S(=O)(=O)Nc2ccc(C)cc2C(=O)O)c1`, the growth with SR leukemia is 90%; in the test on RPMI-8226 leukemia it was 64.5%; with OVCAR-8 ovarian, 95.6%; with OVCAR-5 ovarian, 114%; in the test with SK-OV-3 ovarian, 108%; with IGROV1 ovarian, 99.7%. Further, the growth with OVCAR-3 ovarian is 102%; in the test with HS 578T breast, 106%; in the test on NCI/ADR-RES ovarian, 97.6%; in the test on T-47D breast, 105%; in the test with BT-549 breast, 115%; in the test on MDA-MB-435 melanoma it was 98.5%. Further, the growth with SW-620 colon is 96.5%; in the test with MCF7 breast, 89.8%; in the test on HCT-116 colon, 85.1%; in the test on HCC-2998 colon, 119%; in the test with KM12 colon it was 96.9%; in the test with MDA-MB-468 breast, 81.8%.
As to `N#Cc1c(-c2ccccc2Cl)cc(-c2c[nH]c3ccccc23)[nH]c1=O`, the growth with SR leukemia was 9.99% (active); in the test with RPMI-8226 leukemia, 70.7%; in the test on OVCAR-8 ovarian, 87.4%; in the test on OVCAR-5 ovarian, 82.1%; in the test with OVCAR-4 ovarian, 69.6%; in the test with SK-OV-3 ovarian, 87.8%. Moreover, the growth in the test on IGROV1 ovarian was 78.5%; in the test with OVCAR-3 ovarian, 93.8%; in the test on NCI/ADR-RES ovarian, 82.3%; in the test on T-47D breast, 65%; in the test on BT-549 breast, 73.9%; in the test with MDA-MB-435 melanoma, 23.6%. The growth in the test on MCF7 breast was 50.9%; in the test with HCC-2998 colon, 73.1%; in the test on KM12 colon it was 71%; in the test on MDA-MB-468 breast, 20.7%.
Regarding `O=C(N=Nc1c(O)[nH]c2ccc(Cl)cc12)c1ccc2nc(-c3ccccc3)[nH]c2c1`, the growth is 15.3% in the test on SR leukemia; 70.1% in the test with RPMI-8226 leukemia; 20.8% in the test with OVCAR-8 ovarian; 106% in the test with OVCAR-5 ovarian; 91% with SK-OV-3 ovarian; 75.4% with IGROV1 ovarian. Besides, the growth is 109% in the test with OVCAR-3 ovarian; 52.3% in the test with HS 578T breast; 90% with NCI/ADR-RES ovarian; 30.1% in the test on T-47D breast; 109% in the test with BT-549 breast; 79.7% in the test with MDA-MB-435 melanoma. The growth was 17.8% in the test on SW-620 colon; 4.1% (active) in the test on MCF7 breast; 59.4% with HCT-116 colon; 10.3% with HCC-2998 colon; 91.2% in the test on KM12 colon.
For `COc1cc(-c2ccc(/C=N/NC(=O)c3[nH]c4ccc(Br)cc4c3-c3ccccc3)o2)cc(OC)c1OC`, the growth with SR leukemia is 78%; in the test on RPMI-8226 leukemia it was 63.2%; with OVCAR-8 ovarian, 67.2%; in the test on OVCAR-5 ovarian, 99.6%; with OVCAR-4 ovarian, 92.3%; in the test on SK-OV-3 ovarian, 92.6%. For the same molecule, the growth in the test with IGROV1 ovarian was 95.1%; in the test on OVCAR-3 ovarian, 95.6%; in the test with NCI/ADR-RES ovarian, 59%; in the test with T-47D breast, 85.7%; in the test on BT-549 breast it was 95.4%; in the test on MDA-MB-435 melanoma, 90.3%. Besides, the growth in the test with MCF7 breast was 70%; in the test on HCT-116 colon, 76.7%; in the test on HCC-2998 colon it was 110%; in the test with KM12 colon, 82.3%; in the test with MDA-MB-468 breast, 88.6%.
In the case of `CC1=C(C(=O)c2ccccc2)C(c2ccc(-n3cncn3)cc2)n2c(nc3ccccc32)N1` (stereo not given), the growth with SR leukemia was 76.9%; with RPMI-8226 leukemia, 63.4%; in the test on OVCAR-8 ovarian, 91.4%; with OVCAR-5 ovarian, 97.3%; with OVCAR-4 ovarian, 71.8%; in the test on SK-OV-3 ovarian, 79.3%. Also, the growth with IGROV1 ovarian was 83.1%; in the test with OVCAR-3 ovarian, 107%; in the test with NCI/ADR-RES ovarian, 85.6%; with T-47D breast it was 83.6%; in the test with BT-549 breast, 67.4%; with MDA-MB-435 melanoma it was 94%. In addition, the growth with MCF7 breast was 66.7%; with HCT-116 colon, 73%; with HCC-2998 colon, 109%; in the test on KM12 colon it was 94.6%; with MDA-MB-468 breast, 95.6%.
With `CC(C)CCNC(=O)N/C(N)=N/c1nc2ccccc2s1`, the growth in the test with SR leukemia was 34.4%; in the test with RPMI-8226 leukemia, 38.2%; in the test with OVCAR-8 ovarian it was 70.7%; with OVCAR-5 ovarian it was 93%; in the test on OVCAR-4 ovarian, 48.7%; in the test on SK-OV-3 ovarian it was 87.9%. Also, the growth in the test with IGROV1 ovarian is 76.6%; in the test on OVCAR-3 ovarian, 80.4%; in the test on NCI/ADR-RES ovarian it was 56.6%; with BT-549 breast, 64.6%; with MDA-MB-435 melanoma, 44.2%; with MCF7 breast, 28.5%. The growth in the test on HCT-116 colon is 54.7%; with HCC-2998 colon, 97.6%; with KM12 colon, 62.7%; in the test with MDA-MB-468 breast it was 5.8% (active).
With `O=C(/C=C/c1ccc(-c2ccccc2)cc1)c1nc2ccccc2n1Cc1ccc(Br)cc1`, the growth is 2.11% (active) in the test with SR leukemia; 14.1% in the test on RPMI-8226 leukemia; 43.9% in the test with OVCAR-8 ovarian; 74.7% with OVCAR-5 ovarian; 50% in the test with OVCAR-4 ovarian; 85.3% in the test with SK-OV-3 ovarian. Also, the growth is 63.6% in the test on IGROV1 ovarian; 45% in the test on OVCAR-3 ovarian; 47.1% in the test with NCI/ADR-RES ovarian; 7.98% (active) in the test with T-47D breast; 41.7% in the test on BT-549 breast; 61.9% with MDA-MB-435 melanoma. The growth with MCF7 breast is 21.3%; with HCC-2998 colon it was 62.6%; in the test with KM12 colon it was 74.3%; in the test on MDA-MB-468 breast, 49.6%.
Take `CNC(=O)c1cccc(NC(=O)c2ccc3c(c2)nnn3/C(C#N)=C/c2ccccn2)c1`: the growth with SR leukemia is -5.41% (active); in the test on RPMI-8226 leukemia it was -23.6% (active); in the test on OVCAR-8 ovarian it was 10%; with OVCAR-5 ovarian, 19.6%; in the test on OVCAR-4 ovarian, 40.6%; in the test on SK-OV-3 ovarian, 83.4%. Besides, the growth with IGROV1 ovarian is -2.48% (active); with OVCAR-3 ovarian it was -69.2% (active); with NCI/ADR-RES ovarian, 84.3%; with T-47D breast, -70.4% (active); with BT-549 breast, -98.7% (active); with MDA-MB-435 melanoma, 11.5%. In addition, the growth in the test with MCF7 breast was -77.2% (active); with HCT-116 colon, -89% (active); in the test on HCC-2998 colon, -92.7% (active); with KM12 colon it was 55.9%; in the test with MDA-MB-468 breast, -85.5% (active).
Regarding `CSc1ccc(C(=O)Nc2ccc3nn(/C(C#N)=C/c4ccccn4)nc3c2)cc1`, the growth was -3.69% (active) in the test on SR leukemia; -42.5% (active) in the test on RPMI-8226 leukemia; -1.48% (active) in the test on OVCAR-8 ovarian; -86.2% (active) in the test on OVCAR-5 ovarian; 15.8% in the test on OVCAR-4 ovarian; 30.8% with SK-OV-3 ovarian. Also, the growth with IGROV1 ovarian was -83% (active); in the test on OVCAR-3 ovarian, -92.6% (active); in the test with NCI/ADR-RES ovarian, 2.33% (active); in the test on T-47D breast, -26% (active); with BT-549 breast it was -90.1% (active); in the test with MDA-MB-435 melanoma it was -44.9% (active). The growth in the test on MCF7 breast is -78.6% (active); with HCC-2998 colon, -99.8% (active); in the test on KM12 colon, -43.6% (active); in the test with MDA-MB-468 breast, -90.7% (active).

Source of the values: PubChem BioAssay (NCI).
